Where “and” joins values, the source holds several entries; their conditions need not be identical. Equal values may be shown once. A number with no mark means an inactive call. Inconclusive results are not listed. Where a call stands in place of a potency, no number is given. More than one record can exist for a structure, and the calls need not agree. Calls of active or inactive are those of the source. Unless noted, the call rests on the fitted dose curve; in most records, active means well fitted curve in the direction sought with a large enough effect; inconclusive means small, poorly fitted or top-dose-only effect, or another doubt; inactive means no such curve, though single readings can be large; an effect the other way counts as inactive or inconclusive.
Columns and labels:
[1] = molecular target: Tumor necrosis factor (Homo sapiens) (UniProt P01375); experiment: qHTS assay to identify small molecules that stimulate Tumor Necrosis Factor-alpha (TNF-alpha) secretion (AID 651757; active means well fitted curve in the direction sought with a large enough effect in the signal ratio; the % refers to the signal ratio)
Chain of Tumor necrosis factor (Homo sapiens) (P01375 whole entry, looked up): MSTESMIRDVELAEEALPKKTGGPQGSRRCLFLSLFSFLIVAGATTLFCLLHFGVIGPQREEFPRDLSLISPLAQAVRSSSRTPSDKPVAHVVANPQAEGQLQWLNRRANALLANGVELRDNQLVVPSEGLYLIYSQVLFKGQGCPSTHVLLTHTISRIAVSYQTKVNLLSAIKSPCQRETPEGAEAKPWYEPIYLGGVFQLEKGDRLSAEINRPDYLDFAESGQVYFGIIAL
Summary of the method: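 Using 3000 THP-1 cells per well, compounds and controls were applied for 17 hrs at 37 C. Detection followed with two labeled anti-TNF-alpha antibodies (cryptate donor, XL665 acceptor) for 3 hr at room temperature, measured by TR-FRET.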

[2] = molecular target: Peroxisome proliferator-activated receptor alpha (Homo sapiens) (UniProt Q07869); experiment: qHTS assay for small molecule agonists of the peroxisome proliferator-activated receptor alpha (PPARalpha) signaling pathway (AID 651778); conditions: PathHunter PPARalpha complementation, chemiluminescence, 6 h; max response: stronger effect = higher value; further: potency means the concentration at half of the fitted maximal effect
Chain of Peroxisome proliferator-activated receptor alpha (Homo sapiens) (Q07869 whole entry, looked up): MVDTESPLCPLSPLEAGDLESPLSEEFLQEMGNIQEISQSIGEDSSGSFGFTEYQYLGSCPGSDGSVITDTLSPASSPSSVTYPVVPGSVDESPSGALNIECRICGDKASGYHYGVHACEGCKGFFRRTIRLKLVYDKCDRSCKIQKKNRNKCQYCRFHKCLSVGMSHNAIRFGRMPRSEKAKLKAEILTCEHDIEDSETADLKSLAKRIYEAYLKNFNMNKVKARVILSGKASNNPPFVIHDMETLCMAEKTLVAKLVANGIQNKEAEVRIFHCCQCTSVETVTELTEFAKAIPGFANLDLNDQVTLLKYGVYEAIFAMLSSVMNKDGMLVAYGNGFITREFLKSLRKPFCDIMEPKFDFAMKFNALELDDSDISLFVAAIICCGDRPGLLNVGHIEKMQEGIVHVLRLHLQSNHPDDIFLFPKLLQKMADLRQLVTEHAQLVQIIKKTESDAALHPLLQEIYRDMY
Summary of the method: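 Chemiluminescence from complemented enzyme reported PPARalpha activation in cells after 6 hr of compound treatment at 37 C. The detection reagent was incubated for 60 min at room temperature, and compounds were scored as agonists.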

[3] = qHTS assay for small molecule agonists of the antioxidant response element (ARE) signaling pathway measured by Nrf2-dependant transcriptional activity (AID 720636; active means well fitted curve in the direction sought with a large enough effect in the repeat runs; an effect the other way counts as inactive or inconclusive)
Summary of the method: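 ARE-luc HepG2 cells carrying an Nrf2-responsive luciferase reporter were plated in medium with 1% dialyzed FBS, left 6 hr at 37 C to attach, then exposed to compound for 16 hr. Luciferase luminescence was read after ONE-Glo addition.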

[4] = qHTS assay for small molecule antagonists of the retinoid-related orphan receptor gamma (ROR-gamma) signaling pathway - cell viability counter screen (AID 720652; active means well fitted curve in the direction sought with a large enough effect in the repeat runs; an effect the other way counts as inactive or inconclusive;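 further: compound exposure lasted 16 hr before ATP read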; further: potency means the concentration at half of the fitted maximal effect)
Summary of the method: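 ATP-based viability readout in the ROR-gamma reporter CHO cells after 16 hr compound exposure under doxycycline induction.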

[5] = qHTS assay for small molecule agonists of the antioxidant response element (ARE) signaling pathway measured by Nrf2-dependant transcriptional activity - cell viability counter screen (AID 720653; active means well fitted curve in the direction sought with a large enough effect in the repeat runs; an effect the other way counts as inactive or inconclusive; further: potency means the concentration at half of the fitted maximal effect); conditions: ARE-bla HepG2 viability, CellTiter-Glo ATP luminescence, 16 h; max response: stronger effect = lower value
Summary of the method: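 Cytotoxicity counter screen: intracellular ATP quantified by CellTiter-Glo luminescence in the same ARE-bla HepG2 plates, after 16 h compound exposure and a 2 h beta-lactamase substrate step.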

[6] = qHTS assay for small molecule disruptors of the mitochondrial membrane potential - 5 hr assay (AID 651755; calls by dose curve; further: nearly all actives have a fitted effect of over 40% in size; further: potency means the concentration at half of the fitted maximal effect)
Summary of the method: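 Membrane-potential dye readout: red aggregate (540 ex/590 em) versus green monomer (490 ex/535 em) fluorescence after 30 min dye loading, following 5 hr compound exposure at 37C of overnight-plated HepG2 cells.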

[7] = qHTS assay for environmental chemicals that activate the Aryl hydrocarbon Receptor (AhR) signaling pathway (AID 651777); conditions: 1A2-DRE human hepatoma cells, luciferase, 24 h; stronger effect = higher value; further: nearly all actives have a fitted effect of over 15% in size
Summary of the method: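 Human hepatoma 1A2-DRE cells, stably carrying a dioxin response element and CYP1A2 promoter driving luciferase, were exposed to compounds for 24 hr at 37 C and 5% CO2. Luciferase signal was then read after 30 min One-Glo at room temperature.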

[8] = molecular target: Nuclear receptor ROR-gamma (Homo sapiens) (UniProt P51449); experiment: qHTS assay for small molecule antagonists of the retinoid-related orphan receptor gamma (ROR-gamma) signaling pathway (AID 651802); further: nearly all actives have a fitted effect of over 60% in size; further: potency means the concentration at half of the fitted maximal effect
Chain of Nuclear receptor ROR-gamma (Homo sapiens) (P51449 whole entry, looked up): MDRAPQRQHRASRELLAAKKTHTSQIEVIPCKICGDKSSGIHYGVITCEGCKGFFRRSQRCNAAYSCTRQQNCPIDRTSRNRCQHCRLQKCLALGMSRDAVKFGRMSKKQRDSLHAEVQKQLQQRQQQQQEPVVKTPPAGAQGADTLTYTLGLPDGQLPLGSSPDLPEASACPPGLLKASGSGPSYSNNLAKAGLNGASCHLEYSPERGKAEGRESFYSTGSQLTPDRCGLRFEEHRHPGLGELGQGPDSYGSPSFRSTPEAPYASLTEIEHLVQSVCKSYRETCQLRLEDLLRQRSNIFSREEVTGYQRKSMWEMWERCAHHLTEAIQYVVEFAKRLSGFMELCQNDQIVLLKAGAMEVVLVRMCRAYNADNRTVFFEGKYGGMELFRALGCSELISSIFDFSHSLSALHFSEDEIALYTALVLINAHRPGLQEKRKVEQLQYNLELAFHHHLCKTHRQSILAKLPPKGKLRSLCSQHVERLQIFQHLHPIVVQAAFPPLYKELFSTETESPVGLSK
Summary of the method: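 Doxycycline-induced reporter activity in engineered CHO cells (TET-inducible ROR, RORE-LUC) was measured by luminescence after 16hr compound exposure at 37C.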

[9] = qHTS assay for small molecule disruptors of the mitochondrial membrane potential - 1 hr assay (AID 651754; calls by dose curve; further: nearly all actives have a fitted effect of over 35% in size; further: potency means the concentration at half of the fitted maximal effect)
Summary of the method: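 In this qHTS format, a 1 hr compound treatment of HepG2 cells precedes Mito-MPS staining, and membrane potential is judged from aggregate (red) against monomer (green) fluorescence intensity.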

[10] = molecular target: Arylsulfatase A (Homo sapiens) (UniProt P15289); experiment: qHTS screen for enhancers of Arylsulfatase A (ASA1): LOPAC Validation Assay (AID 720538); conditions: outcome: dose series up to 57.5 µM
Chain of Arylsulfatase A (Homo sapiens) (P15289 whole entry, looked up): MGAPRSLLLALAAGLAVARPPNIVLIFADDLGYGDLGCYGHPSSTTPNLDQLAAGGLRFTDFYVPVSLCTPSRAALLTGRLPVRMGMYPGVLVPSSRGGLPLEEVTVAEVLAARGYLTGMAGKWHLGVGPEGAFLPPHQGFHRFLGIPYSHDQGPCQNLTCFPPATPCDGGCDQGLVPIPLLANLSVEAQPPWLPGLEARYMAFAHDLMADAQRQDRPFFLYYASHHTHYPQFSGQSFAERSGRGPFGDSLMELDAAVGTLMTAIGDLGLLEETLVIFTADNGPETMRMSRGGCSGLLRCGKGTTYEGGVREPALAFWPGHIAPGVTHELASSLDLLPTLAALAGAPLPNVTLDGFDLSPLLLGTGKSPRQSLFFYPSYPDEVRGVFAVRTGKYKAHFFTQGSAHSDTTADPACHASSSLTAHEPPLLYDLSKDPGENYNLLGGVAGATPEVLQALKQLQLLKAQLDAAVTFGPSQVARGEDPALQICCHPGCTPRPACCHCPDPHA
Summary of the method: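 SV40-transformed skin fibroblasts from an MLD patient (ASA-I179S) were treated with compounds for 48h at 37 degree C, then lysed with 0.5mM pNCS final substrate for 14h at room temperature; NaOH stop, fluorescence read (Ex=525 nm; Em=598 nm).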

[11] = qHTS for compounds that reverse cellular toxicity of Amyloid beta (A-beta) peptide in yeast: LOPAC Validation Assay (AID 720559)
Summary of the method: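 Yeast cells expressing toxic A-beta were combined with pinned compounds in growth medium and incubated 48 hr at 30 C. Growth was read as absorbance at 600 nm and normalized to DMSO and to an equimolar FeCl3/clioquinol positive control.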

[12] = qHTS for Activators of Parkin Expression: LOPAC Validation Assay (NLuc Reporter) (AID 720572)
Summary of the method: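 Compound effects on Parkin promoter activity were measured as NanoLuc luminescence after 24 h at 37 C. The neuronal reporter line also carried FLuc, which was read first. LOPAC compounds were tested at 7 concentrations, with normalization to DMSO (0%) and positive control (100%).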

[13] = qHTS for Activators of Parkin Expression: LOPAC Validation Assay (FLuc Reporter) (AID 720573)
Summary of the method: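 Neuronal cell line stably carrying FLuc/NLuc coincidence reporter under Parkin promoter; cells plated 24 h, then compounds added in 7-point dose response for 24 h at 37 C. FLuc luminescence read; normalized to DMSO and positive control (100%).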

[14] = molecular target: T1, Hexokinase-4 (Homo sapiens) + Glucokinase regulatory protein (Homo sapiens) (UniProt P35557+Q14397); experiment: qHTS assay for inhibitors of recombinant human GCK-GKRP interaction: Diaphorase-coupled assay (AID 743205)
T1 sequence (P35557 whole entry, looked up): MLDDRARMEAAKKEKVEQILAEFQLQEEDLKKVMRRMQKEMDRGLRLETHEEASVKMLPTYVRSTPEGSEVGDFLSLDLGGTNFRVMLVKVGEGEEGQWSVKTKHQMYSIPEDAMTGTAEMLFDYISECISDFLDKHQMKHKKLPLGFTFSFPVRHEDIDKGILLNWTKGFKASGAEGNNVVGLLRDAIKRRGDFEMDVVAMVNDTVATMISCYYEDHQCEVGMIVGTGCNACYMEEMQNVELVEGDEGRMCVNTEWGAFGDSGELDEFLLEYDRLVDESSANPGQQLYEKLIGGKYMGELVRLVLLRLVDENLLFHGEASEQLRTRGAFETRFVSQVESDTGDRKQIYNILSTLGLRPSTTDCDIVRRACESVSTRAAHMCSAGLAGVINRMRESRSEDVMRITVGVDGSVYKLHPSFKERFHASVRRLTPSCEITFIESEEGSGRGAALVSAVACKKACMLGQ
T1 sequence (Q14397 whole entry, looked up): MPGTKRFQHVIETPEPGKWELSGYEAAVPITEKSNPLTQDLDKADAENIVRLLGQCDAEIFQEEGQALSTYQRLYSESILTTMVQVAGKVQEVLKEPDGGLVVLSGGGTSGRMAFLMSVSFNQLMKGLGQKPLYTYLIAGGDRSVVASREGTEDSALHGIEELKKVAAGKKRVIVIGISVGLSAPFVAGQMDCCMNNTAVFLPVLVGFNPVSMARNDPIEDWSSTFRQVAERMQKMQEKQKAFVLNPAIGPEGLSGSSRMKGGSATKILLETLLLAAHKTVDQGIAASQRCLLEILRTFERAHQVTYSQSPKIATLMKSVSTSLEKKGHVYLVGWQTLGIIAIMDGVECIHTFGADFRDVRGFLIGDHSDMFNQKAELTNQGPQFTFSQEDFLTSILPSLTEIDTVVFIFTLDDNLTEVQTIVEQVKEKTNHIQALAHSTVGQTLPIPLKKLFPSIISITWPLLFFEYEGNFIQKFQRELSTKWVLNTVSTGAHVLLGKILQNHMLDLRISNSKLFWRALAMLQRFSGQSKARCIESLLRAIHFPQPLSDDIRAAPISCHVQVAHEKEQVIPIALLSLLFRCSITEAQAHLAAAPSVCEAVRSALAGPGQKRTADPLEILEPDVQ
Summary of the method: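 GST-GCK (10 nM) with FLAG-GKRP (10 nM), 5 mM glucose and 0.4 mM ATP in pH 7.6 Hepes; compounds preincubated 20 min with substrate. G6PDH/diaphorase coupling converts resazurin to resorufin, read kinetically (ex 525/em 590 nm) for 30 min.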

[15] = molecular target: T1, Hexokinase-4 (Homo sapiens) + Glucokinase regulatory protein (Homo sapiens); experiment: qHTS assay for inhibitors of recombinant human GCK-GKRP interaction: ADP-Glo assay (AID 743206)
Summary of the method: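 Pin-transferred compounds meet a 15 nM GST-GCK/15 nM FLAG-GKRP/2 uM S6P mix (dispense concentrations). ATP is then added to 0.4 mM final with 5 mM glucose, and the reaction runs 60 min at room temperature. ADP is quantified luminescently.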

[16] = qHTS for Inhibitors of Ubiquitin-specific Protease USP2a Using CHOP2 as the Reporter: K633 Counterscreen (AID 652168); further: series mostly up to about 57 µM
Summary of the method: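 Detection-system control: fluorescence of K48-linked DiUb-4IQF substrate (100 nM as added) tracked over time, Ex 525/Em 598, with pinned compounds and no enzyme, in pH 8 Tris buffer containing beta-mercaptoethanol and 0.05% Chaps.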

[17] = qHTS for Inhibitors of Ubiquitin-specific Protease USP2a Using CHOP2 as the Reporter: Cytotox Assay (AID 652170);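 further: HCT116 human colon cancer cells at 600 per well; series mostly up to about 46 µM; nearly all actives have a fitted effect of over 70% in size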
Summary of the method: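 Cytotoxicity read as ATP luminescence (CellTiter-Glo) after 72 hr compound treatment at 37 deg C. Cells: HCT116, 600/well in DMEM plus 10% FBS. Normalization between DMSO-treated cells and cell-free wells.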

[18] = qHTS assay to identify small molecules that stimulate interleukin-8 (IL-8) secretion (AID 651758; active means well fitted activation curve with a large enough effect in the signal ratio; the % refers to the signal ratio)
Summary of the method: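 Secreted IL-8 measured homogeneously by TR-FRET (two labelled anti-IL-8 antibodies, 1-3 h at room temperature) after a 16 h, 37 C compound treatment of THP-1 cells at 2000 cells/well.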

## N=C(N)c1ccc(OCCCCCOc2ccc(C(=N)N)cc2)cc1
[1]
  outcome: inactive
[2]
  max response: -3.05% and -5.88%
[3]
  outcome: inactive
[4]
  Potency: inactive
[5]
  max response: -9.35% and -16.5%

## CC[C@H](C)C(=O)O[C@H]1C[C@@H](C)C=C2C=C[C@H](C)[C@H](CC[C@@H]3C[C@@H](O)CC(=O)O3)[C@H]21
[6]
  Potency: inactive
[1]
  outcome: inactive
[7]
  activation: -1.02%
[2]
  max response: 1.65%
[8]
  Potency: 4.73 µM (active)
[3]
  outcome: inactive
[5]
  max response: -3.79%

## O=C(N[C@H](CO)[C@H](O)c1ccc([N+](=O)[O-])cc1)C(Cl)Cl
[9]
  Potency: inactive
[6]
  Potency: inactive
[1]
  outcome: inactive
[7]
  activation: 2.18% and 1.42%
[2]
  max response: 0.618% and -1.35%
[8]
  Potency: inactive
[3]
  outcome: inactive
[4]
  Potency: inactive
[5]
  max response: 3.1% and 1.36%

## O=C(O)c1cc(=O)[nH]c(=O)[nH]1
[1]
  outcome: inactive
[7]
  activation: 0.283%
[2]
  max response: -0.877%
[8]
  Potency: inactive
[3]
  outcome: inactive
[4]
  Potency: inactive
[5]
  max response: 16.2%

## N[C@@H](Cc1ccc(O)c(O)c1)C(=O)O
[7]
  activation: 2.04%
[2]
  max response: -1.63%
[10]
  outcome: inactive
[11]
  outcome: inactive
[12]
  outcome: inactive
[13]
  outcome: inactive
[5]
  max response: 13.2%
[14]
  outcome: inactive
[15]
  outcome: inactive

## Cc1cc(NS(=O)(=O)c2ccc(N)cc2)no1
[1]
  outcome: inactive
[7]
  activation: -0.784%
[2]
  max response: -1.17%
[8]
  Potency: inactive
[16]
  outcome: inactive
[17]
  outcome: inactive
[3]
  outcome: inactive
[4]
  Potency: inactive
[5]
  max response: 3.89%

## Cc1ccnc2c1NC(=O)c1cccnc1N2C1CC1
[1]
  outcome: inactive
[7]
  activation: 0.221%
[2]
  max response: -3.94%
[8]
  Potency: inactive
[3]
  outcome: inactive
[4]
  Potency: inactive
[5]
  max response: -0.463%

## CC(=O)[C@H]1CC[C@H]2[C@@H]3CCC4=CC(=O)CC[C@]4(C)[C@H]3CC[C@]12C
[1]
  outcome: inactive
[7]
  activation: 0.0693% and 1.75% and -2.26%
[2]
  max response: 1.94% and -2.09% and -1.65%
[11]
  outcome: inactive
[12]
  outcome: inactive
[13]
  outcome: inactive
[3]
  outcome: inactive
[5]
  max response: -18% and -11.7% and -23.6%
[14]
  outcome: inactive
[15]
  outcome: inactive

## CCc1cc(C(N)=S)ccn1
[9]
  Potency: inactive
[6]
  Potency: inactive
[1]
  outcome: inactive
[2]
  max response: -3.66% and -3.46%
[8]
  Potency: inactive
[3]
  outcome: inactive
[4]
  Potency: inactive
[5]
  max response: -5.32% and -4.73%

## NNC(=O)c1ccncc1
[9]
  Potency: inactive
[6]
  Potency: inactive
[1]
  outcome: inactive
[18]
  outcome: inactive
[7]
  activation: 4.86%
[2]
  max response: -1.45%
[8]
  Potency: inactive
[3]
  outcome: inactive
[4]
  Potency: inactive
[5]
  max response: -4.52%

## NC(N)=NC(N)=NCCc1ccccc1
[1]
  outcome: inactive
[7]
  activation: 1.08% and -0.702%
[2]
  Potency: 35.5 µM (active)
  max response: -1.6%
[8]
  Potency: 16.8 µM (active)
[3]
  outcome: inactive
[4]
  Potency: inactive
[5]
  max response: -24.7% and -24.4%

## OC(Cn1cncn1)(Cn1cncn1)c1ccc(F)cc1F
[7]
  activation: -1.75%
[2]
  max response: -1.95%
[3]
  outcome: inactive
[5]
  max response: 0.0873%

## CC1=NN(c2ccccc2)C(=O)C1
[1]
  outcome: inactive
[2]
  max response: -0.816% and -5.33%
[8]
  Potency: inactive
[3]
  outcome: inactive
[4]
  Potency: inactive
[5]
  max response: -3.99% and -6.22%

## Cc1nnc(NS(=O)(=O)c2ccc(N)cc2)s1
[1]
  outcome: inactive
[7]
  activation: -0.461%
[2]
  max response: 6.59%
[8]
  Potency: inactive
[3]
  outcome: inactive
[4]
  Potency: inactive
[5]
  max response: 4.88%

## CC(=O)Oc1ccccc1C(=O)Nc1ncc([N+](=O)[O-])s1
[2]
  max response: -4.4%
[3]
  outcome: inactive

## Cc1noc(NS(=O)(=O)c2ccc(N)cc2)c1C
[1]
  outcome: inactive
[7]
  activation: 0.11% and 1.55%
[2]
  max response: 0.0609% and -2.74%
[3]
  outcome: inactive
[4]
  Potency: inactive
[5]
  max response: -4.33% and -0.699%

## CN(C)c1ccc(C(=C2C=CC(=[N+](C)C)C=C2)c2ccc(N(C)C)cc2)cc1
[9]
  Potency: 0.668 µM (active)
[6]
  Potency: 1.19 µM (active)
[7]
  activation: -11.2% and -3.03%
[2]
  max response: -11.8% and -11.3%
[8]
  Potency: 2.37 µM (active)
[3]
  outcome: inactive
[4]
  Potency: 10.6 µM (active)
[5]
  Potency: 25.1 µM (active) and 12.6 µM (active)

## Cc1ncc([N+](=O)[O-])n1CCO
[18]
  outcome: inactive
[7]
  activation: -0.201%
[2]
  max response: -0.879%
[8]
  Potency: inactive
[3]
  outcome: inactive
[4]
  Potency: inactive
[5]
  max response: -1.04%

From PubChem BioAssay (NCATS)
